Consider four compounds from PubChem BioAssay (NCI).

Compounds without any hit were thinned out: in the full panel of roughly 83,000, 20% have a hit.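 Step 1: grow cells in 96-well plates. Step 2: add test compound at a single concentration. Step 3: incubate 48 h. Step 4: record percent growth.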 Calls of active or inactive are those of the source. Rule for the calls: active = growth percent below 10; inactive = the rest.

The subject of the experiment is HL-60(TB) leukemia. The experiment is described as follows: NCI-60 one-dose screen, 48 h (100 = growth as untreated, 0 = no growth, -100 = all killed). Particulars: 10 µM unless noted.
On to `COc1ccc(NC(=O)N/N=C/c2c[nH]c3ccccc23)cc1`, for which the growth was 1.79% (active).
With `COc1ccc(OC)c(/C=N/NC(=O)c2ccc3nc(-c4ccc(Cl)cc4)[nH]c3c2)c1`, the growth was 87.1% (inactive).
Turning to `CN1C/C(=C\c2ccc(O)cc2O)c2[o+]c3cc(O)ccc3cc2C1`, the growth is 46.8% (inactive).
For the compound `CN(C)c1ccc(/C=C/c2n(Cc3ccc4ccccc4c3)c3ccccc3[n+]2Cc2ccc3ccccc3c2)cc1`, the growth was -47.1% (active).
